Data from the supplement of paper PMC6763611.

test system: Plasmodium falciparum NF54; assay: growth inhibition relative to untreated control; higher = more inhibition; conditions: 1 µM; MM + chorismate end-products (CM screening medium); 72 h
Outline: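 Two media were used: minimal RPMI, and minimal RPMI carrying the chorismate end-products folate, pABA, pHBA, tyrosine, phenylalanine and tryptophan at 2.2 μM, 7.3 μM, 7.3 μM, 111 μM and 90 μM for the first five. In these media, P. falciparum NF54 ring stages (1% hematocrit, 1% parasitemia, 100 μL/well) were exposed in dark 96-well half-area plates to a single 5 μM or 1 μM test-compound dose for 72 h at 37 °C. Growth inhibition was then assessed with SYBR Green against untreated wells, subtracting background from uninfected erythrocytes.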

Row | SMILES | growth inhibition [%]
1 | COc1cc(C(F)(F)F)nc2ccc(C)c(N)c12 | < 0
2 | CCOc1ccccc1NC(C)C(=O)Nc1cc(C(F)(F)F)ccc1N1CCOCC1 (stereo unspecified) | 76
3 | CCc1ccc([C@@H]2C[C@H](C(F)(F)F)n3ncc(C(=O)NCc4ccc(OC)cc4)c3N2)cc1 | 31
4 | O=C(Nc1cnc2ccccc2c1)c1cccc(-n2cnnn2)c1 | 94.1
5 | COc1ccc(-c2cnc3ccc(NCc4ccc(S(N)(=O)=O)cc4)nn23)cn1 | 73.3
6 | CCc1ccc(S(=O)(=O)Nc2cc(CN3CCN(CCC(C)C)CC3)ccc2C)cc1 | 31.6
7 | Cc1nc(-c2cccc(NCc3ccccc3)c2)[nH]c1C | 63.5
8 | O=C(C1CCN(c2cc(-n3cccc3)ncn2)CC1)N1CCc2ccccc2C1 | 11.5
9 | COc1ccc(Cn2cnc3c(-c4ccco4)nc(Cl)nc32)cc1 | < 0
10 | O=C(CN1CCOCC1)Nc1ccc2ncnc(Nc3ccc(OCc4cccc(F)c4)c(Cl)c3)c2c1 | 2.86
11 | CC(C)/N=c1\cc2n(-c3ccc(Cl)cc3)c3ccccc3nc-2cc1Nc1ccc(Cl)cc1 | 91.5
12 | NC(=O)c1cc(-c2ccsc2)ccc1OCCOc1ccccc1 | 18.1
13 | Cc1nnc(NCc2cccc(Cl)c2)c2ccccc12 | 37.2
14 | CCc1nc2ccccc2n1CC(O)COc1cc(C)ccc1Cl (stereo unspecified) | 31.1
15 | O=C(N[C@H](Cc1ccccc1)C(=O)Nc1ccccc1N1CCOCC1)c1cccs1 | 6.47
16 | CC(C)(C)OC(=O)N1CCC(Cn2nc(-c3cnc4ccccc4c3)c3c(N)ncnc32)CC1 | > 100
17 | CC(Oc1cccc(Cl)c1)C(=O)Nc1ccc2oc(-c3ccncc3)nc2c1 (stereo unspecified) | < 0
18 | Cc1ccc(NC(=O)c2nc[nH]c2C(=O)Nc2nc3ccccc3[nH]2)c(C)c1 | 31
19 | CC(=O)Nc1ccc(NC(=O)c2cc(-c3cc(Cl)ccc3O)n[nH]2)cc1 | 96.6

Row | SMILES | growth inhibition [%]
20 | Cn1ncc2c(N3CCOCC3)nc(NCCc3c[nH]c4ccccc34)nc21 | 18.9
21 | CC(=O)Nc1ccc(-c2noc(CC3CCCN(Cc4cccc(F)c4C)C3)n2)cc1 (stereo unspecified) | 25.8
22 | CN1CCCN(C(c2ccccc2)c2ccc(Cl)cc2)CC1 (stereo unspecified) | < 0
23 | CN1CCN(c2nccc3nc(-c4ccc(F)c(F)c4)[nH]c23)CC1 | 58.8
24 | O=S(=O)(c1ccc(Cl)cc1)N1CCN(C(=S)NCc2ccco2)CC1 | 97.7
25 | CNCCC(Oc1ccc(C(F)(F)F)cc1)c1ccccc1 (stereo unspecified) | 10.2
26 | CC(C)(C)c1ccc(N[C@@H]2CCCC[C@H]2NC(=O)c2ccco2)cc1 | 20.8
27 | Cc1cc(O)nc(-n2nc(C)cc2C)n1 | 5.27
28 | CC1=Nc2ccc(Cl)cc2C(O)(c2ccc(C)cc2)N1CCN1CCCCC1 (stereo unspecified) | 99.9
29 | CCn1ncc2c(NC3CCOCC3)c(CNC(=O)c3ccnn3C)c(C)nc21 | 63.5
30 | Brc1cncc(-c2cc(NCCCn3ccnc3)nc(-c3ccccc3)n2)c1 | > 100
31 | NCCC(O)C(=O)N[C@@H]1C[C@H](N)[C@@H](OC2O[C@H](CN)[C@@H](O)[C@H](O)[C@H]2O)[C@H](O)C1OC1O[C@H](CO)[C@@H](O)[C@H](N)[C@H]1O (stereo partly specified) | 46
32 | COc1ccc(N(CCc2cccc(C)n2)C(C)=O)cc1 | 16.2
33 | CN(C)c1cc(NC(=O)Nc2ccccc2)c2ccccc2n1 | 96
34 | COc1cc(Br)cc2cc(C(=O)Nc3cccc(C(F)(F)F)c3)c(=O)oc12 | 11.9
35 | COc1ccc(S(=O)(=O)Nc2ccc(CN3CCN(C(=O)c4cccc(C#N)c4)CC3)cc2)cc1 | 0.529
36 | O=C(c1ccc(F)cc1)N(CCNc1ccccc1)c1ccccc1 | < 0
37 | CC[C@@H]([C@H](C)O)n1ncn(-c2ccc(N3CCN(c4ccc(OC[C@@H]5CO[C@@](Cn6cncn6)(c6ccc(F)cc6F)C5)cc4)CC3)cc2)c1=O | 45.5
38 | CN1CCN(CCCOc2ncc(Nc3ncc(-c4ccc(C(F)(F)F)c(F)c4)nc3C(N)=O)cn2)CC1 | > 100

same assay, conditions: 1 µM; minimal medium (MM); 72 h

Row | SMILES | growth inhibition [%]
39 | COc1cc(C(F)(F)F)nc2ccc(C)c(N)c12 | 30.2
40 | CCOc1ccccc1NC(C)C(=O)Nc1cc(C(F)(F)F)ccc1N1CCOCC1 (stereo unspecified) | 64.5
41 | CCc1ccc([C@@H]2C[C@H](C(F)(F)F)n3ncc(C(=O)NCc4ccc(OC)cc4)c3N2)cc1 | 6.61
42 | O=C(Nc1cnc2ccccc2c1)c1cccc(-n2cnnn2)c1 | 96.4
43 | COc1ccc(-c2cnc3ccc(NCc4ccc(S(N)(=O)=O)cc4)nn23)cn1 | 77.2
44 | CCc1ccc(S(=O)(=O)Nc2cc(CN3CCN(CCC(C)C)CC3)ccc2C)cc1 | 4.88
45 | Cc1nc(-c2cccc(NCc3ccccc3)c2)[nH]c1C | 35.9
46 | O=C(C1CCN(c2cc(-n3cccc3)ncn2)CC1)N1CCc2ccccc2C1 | 5.57
47 | COc1ccc(Cn2cnc3c(-c4ccco4)nc(Cl)nc32)cc1 | 13.5
48 | O=C(CN1CCOCC1)Nc1ccc2ncnc(Nc3ccc(OCc4cccc(F)c4)c(Cl)c3)c2c1 | 9.8
49 | CC(C)/N=c1\cc2n(-c3ccc(Cl)cc3)c3ccccc3nc-2cc1Nc1ccc(Cl)cc1 | 89.1
50 | NC(=O)c1cc(-c2ccsc2)ccc1OCCOc1ccccc1 | 9.01
51 | Cc1nnc(NCc2cccc(Cl)c2)c2ccccc12 | 4.12
52 | CCc1nc2ccccc2n1CC(O)COc1cc(C)ccc1Cl (stereo unspecified) | 36.8
53 | O=C(N[C@H](Cc1ccccc1)C(=O)Nc1ccccc1N1CCOCC1)c1cccs1 | 2.12
54 | CC(C)(C)OC(=O)N1CCC(Cn2nc(-c3cnc4ccccc4c3)c3c(N)ncnc32)CC1 | < 0
55 | CC(Oc1cccc(Cl)c1)C(=O)Nc1ccc2oc(-c3ccncc3)nc2c1 (stereo unspecified) | 2.28
56 | Cc1ccc(NC(=O)c2nc[nH]c2C(=O)Nc2nc3ccccc3[nH]2)c(C)c1 | 49.8
57 | CC(=O)Nc1ccc(NC(=O)c2cc(-c3cc(Cl)ccc3O)n[nH]2)cc1 | 95.3

Row | SMILES | growth inhibition [%]
58 | Cn1ncc2c(N3CCOCC3)nc(NCCc3c[nH]c4ccccc34)nc21 | 31.1
59 | CC(=O)Nc1ccc(-c2noc(CC3CCCN(Cc4cccc(F)c4C)C3)n2)cc1 (stereo unspecified) | < 0
60 | CN1CCCN(C(c2ccccc2)c2ccc(Cl)cc2)CC1 (stereo unspecified) | < 0
61 | CN1CCN(c2nccc3nc(-c4ccc(F)c(F)c4)[nH]c23)CC1 | 66.9
62 | O=S(=O)(c1ccc(Cl)cc1)N1CCN(C(=S)NCc2ccco2)CC1 | 93.6
63 | CNCCC(Oc1ccc(C(F)(F)F)cc1)c1ccccc1 (stereo unspecified) | < 0
64 | CC(C)(C)c1ccc(N[C@@H]2CCCC[C@H]2NC(=O)c2ccco2)cc1 | 20.6
65 | Cc1cc(O)nc(-n2nc(C)cc2C)n1 | < 0
66 | CC1=Nc2ccc(Cl)cc2C(O)(c2ccc(C)cc2)N1CCN1CCCCC1 (stereo unspecified) | > 100
67 | CCn1ncc2c(NC3CCOCC3)c(CNC(=O)c3ccnn3C)c(C)nc21 | > 100
68 | Brc1cncc(-c2cc(NCCCn3ccnc3)nc(-c3ccccc3)n2)c1 | 39.8
69 | NCCC(O)C(=O)N[C@@H]1C[C@H](N)[C@@H](OC2O[C@H](CN)[C@@H](O)[C@H](O)[C@H]2O)[C@H](O)C1OC1O[C@H](CO)[C@@H](O)[C@H](N)[C@H]1O (stereo partly specified) | 17.2
70 | COc1ccc(N(CCc2cccc(C)n2)C(C)=O)cc1 | < 0
71 | CN(C)c1cc(NC(=O)Nc2ccccc2)c2ccccc2n1 | 95.6
72 | COc1cc(Br)cc2cc(C(=O)Nc3cccc(C(F)(F)F)c3)c(=O)oc12 | 6.95
73 | COc1ccc(S(=O)(=O)Nc2ccc(CN3CCN(C(=O)c4cccc(C#N)c4)CC3)cc2)cc1 | < 0
74 | O=C(c1ccc(F)cc1)N(CCNc1ccccc1)c1ccccc1 | < 0
75 | CC[C@@H]([C@H](C)O)n1ncn(-c2ccc(N3CCN(c4ccc(OC[C@@H]5CO[C@@](Cn6cncn6)(c6ccc(F)cc6F)C5)cc4)CC3)cc2)c1=O | 50.3
76 | CN1CCN(CCCOc2ncc(Nc3ncc(-c4ccc(C(F)(F)F)c(F)c4)nc3C(N)=O)cn2)CC1 | > 100
